We go through 31 compounds from PubChem BioAssay AID1345085 (National Center for Advancing Translational Sciences (NCATS), 2018).

Records with an inconclusive call do not appear. Calls of active or inactive are those of the source. Calls follow the shape of the dose curve; as a rule, active = well fitted cell-killing curve with a large enough effect; inconclusive = small, poorly fitted or top-dose-only effect, or effect the other way; inactive = no such curve, though single readings can be large or run the other way. *1 amine or outer side, *2 acyl side, *3 side chain or, on linkers, in order; H or OH if unused. Where a SMILES comes first, the peptide text is derived from it. Bridges are numbered along the chain shown (N, C = ends). Roman numbers before positions name the chains, in order. [ ]: non-standard residue; d: D form. Actinocin(9to1) = Cc1c2oc3c(C)ccc(C(=O)[*:1])c3nc-2c(C(=O)[*:2])c(N)c1=O; NMeV = CN[C@H](C(=O)O)C(C)C; Sar = CNCC(=O)O
% is scaled to controls: 0 for no effect and ±100 for the full control effect; potency is read from the fitted curve at half-maximal effect.

In this test the test system is SW626. Description: Confirmatory qHTS for gynecologic anti-cancer compounds from libraries of approved drugs and bioactive compounds. Also: nearly all actives have a fitted effect of over 55% in size. The conditions noted are these: gynecologic cancer cell panel viability, ATPlite luminescence, 48 h; series mostly up to 57.6 µM; activity change, negative = viability loss: at the top concentration. The essentials:
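1,000 cells/well; 16 h pre-incubation 37 C, 5% CO2; pin-transferred cpd in DMSO, 11 conc (1:3), 57.5 uM–0.977 nM; 48 h; ATPlite, 15 min RT; luminescence → IC50.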
In general terms: Quantitative high-throughput screening tests each substance at several concentrations.
On to `Cc1cncc2cccc(S(=O)(=O)N3CCCN(C(=O)CN)C[C@@H]3C)c12`, for which the “activity change, negative = viability loss” value was -17% (inactive).

For `CC(C)(C)C(=O)OCOP(=O)(COCCn1cnc2c(N)ncnc21)OCOC(=O)C(C)(C)C`, the Potency was 17.2 µM (active).

For the compound `C=CC(=O)Nc1cccc(Oc2nc(Nc3ccc(N4CCN(C)CC4)cc3)ncc2Cl)c1`, the Potency was 24.3 µM (active).

For the compound `CCc1nc(C(N)=O)c(Nc2ccc(N3CCC(N4CCN(C)CC4)CC3)c(OC)c2)nc1NC1CCOCC1`, the Potency is 3.78 µM (active).

For `NS(=O)(=O)c1ccc(Nc2nc(OCC3CCCCC3)c3[nH]cnc3n2)cc1`, the “activity change, negative = viability loss” value was -23.4% (inactive).

On to `Fc1cc(-c2cccc3ncc(-c4cnn(C5CCNCC5)c4)nc23)cc(F)c1CN1CCOCC1`, for which the Potency is 27.3 µM (active).

`NC(=O)c1ccc2nc(-c3ccc(Oc4ccc(Cl)cc4)cc3)[nH]c2c1`: the “activity change, negative = viability loss” value was -27.1% (inactive).

As for `OCc1ccc(-c2ccc(-c3ccc(CO)s3)o2)s1`, the Potency is 10.6 µM (active).

Consider `CNCc1ccc(-c2[nH]c3cc(F)cc4c3c2CCNC4=O)cc1`, for which the “activity change, negative = viability loss” value was -7.71% (inactive).

In the case of `NC(=O)Nc1cc(-c2cccc(F)c2)sc1C(=O)NC1CCCNC1` (stereo unspecified), the Potency was 0.306 µM (active).

On to `C[C@]12CCC(=O)C=C1[C@@H]1C[C@@H]1[C@H]1[C@@H]3[C@@H]4C[C@@H]4[C@@]4(CCC(=O)O4)[C@@]3(C)CC[C@@H]12`, for which the “activity change, negative = viability loss” value was -0.458% (inactive).

With `Cc1c2oc3c(C)ccc(C(=O)N[C@@H]4C(=O)N[C@H](C(C)C)C(=O)N5CCC[C@H]5C(=O)N(C)CC(=O)N(C)[C@@H](C(C)C)C(=O)O[C@@H]4C)c3nc-2c(C(=O)N[C@@H]2C(=O)N[C@H](C(C)C)C(=O)N3CCC[C@H]3C(=O)N(C)CC(=O)N(C)[C@@H](C(C)C)C(=O)O[C@@H]2C)c(N)c1=O` (I: T[dV]P[Sar][NMeV] / II: T[dV]P[Sar][NMeV]; ester I:1-I:C, II:1-II:C; linker I:N-II:N via Actinocin(9to1)), the Potency was 0.0863 µM (active).

Take `COc1cc(Nc2c(C#N)cnc3cc(OCCCN4CCN(C)CC4)c(OC)cc23)c(Cl)cc1Cl`: the Potency is 19.3 µM (active).

Regarding `Nc1ccccc1NC(=O)c1ccc(CNc2nccc(-c3cccnc3)n2)cc1`, the Potency is 0.685 µM (active).

Take `COc1cc(-c2nn(C3CCC(N4CCN(C(C)=O)CC4)CC3)c3ncnc(N)c23)ccc1NC(=O)c1cc2ccccc2n1C` (stereo unspecified): the Potency is 27.3 µM (active).

As to `CC[C@@]1(O)C(=O)OCc2c1cc1n(c2=O)Cc2cc3c(CN(C)C)c(O)ccc3nc2-1`, the Potency is 0.863 µM (active).

Regarding `N#CC1(c2cccc(C(=O)Nc3cc(Oc4ccc5nc(NC(=O)C6CC6)sc5n4)ccc3F)c2Cl)CC1`, the Potency is 4.85 µM (active).

For `CCCCN(CCCC)CC(O)c1cc(Cl)cc2c1-c1ccc(Cl)cc1/C2=C/c1ccc(Cl)cc1` (stereo unspecified), the “activity change, negative = viability loss” value was 5.04% (inactive).

As for `O=C(c1ccc(/C=C/c2n[nH]c3ccccc23)cc1)N1CCNCC1`, the Potency was 15.3 µM (active).

As to `CS(=O)(=O)c1ccc(C(=O)Nc2ccc(Cl)c(-c3ccccn3)c2)c(Cl)c1`, the “activity change, negative = viability loss” value was 11.7% (inactive).

With `O=C1Cc2cc(CCN3CCN(c4nsc5ccccc45)CC3)c(Cl)cc2N1`, the “activity change, negative = viability loss” value was -0.656% (inactive).

For `COc1cc(C(=O)N2CCC(N3CCN(C)CC3)CC2)ccc1Nc1ncc2c(n1)N(C)c1ccccc1C(=O)N2C`, the Potency is 7.69 µM (active).

With `Cc1ccc(C(N)=O)cc1Nc1nccc(-c2cn(C(C)C)c3cnccc23)n1`, the “activity change, negative = viability loss” value was 8.56% (inactive).

Take `FC(F)(F)c1ccc(/C=C/c2nc(COc3ccc(CCCCn4ccnn4)cc3)co2)cc1`: the “activity change, negative = viability loss” value was 5.87% (inactive).

In the case of `COc1ccc2c(c1)c(CC(=O)O)c(C)n2C(=O)c1ccc(Cl)cc1`, the “activity change, negative = viability loss” value is 1.53% (inactive).

Regarding `NC(=O)c1cccc2cn(-c3ccc([C@@H]4CCCNC4)cc3)nc12`, the “activity change, negative = viability loss” value was -13.2% (inactive).

Take `CCN1C[C@H](C)n2c(c(O)c3c(=O)n(Cc4ccc(F)c(Cl)c4)nc(C(=O)NC)c32)C1=O`: the “activity change, negative = viability loss” value is 7.26% (inactive).

Regarding `COc1cc(N2CCC(N3CCN(C)CC3)CC2)ccc1Nc1ncc(Cl)c(Nc2ccccc2S(=O)(=O)C(C)C)n1`, the Potency is 21.7 µM (active).

With `COc1c(C)c2c(c(O)c1C/C=C(\C)CCC(=O)O)C(=O)OC2`, the “activity change, negative = viability loss” value was -28.5% (inactive).

As to `CC[C@]1(O)C[C@H]2CN(CCc3c([nH]c4ccccc34)[C@@](C(=O)OC)(c3cc4c(cc3OC)N(C=O)[C@H]3[C@@](O)(C(=O)OC)[C@H](OC(C)=O)[C@]5(CC)C=CCN6CC[C@]43[C@@H]65)C2)C1`, the “activity change, negative = viability loss” value was -23.3% (inactive).

As for `COc1cc2c(NC3CCN(C(C)C)CC3)nc(C3CCCCC3)nc2cc1OCCCN1CCCC1`, the Potency was 10.9 µM (active).
